Assay results as given in ChEMBL document CHEMBL3988442, “University of Dundee, Small-Polar-MMV Screening Library” (2021).
Screen size: about 69,000 compounds; about 1,000 (1.4%) showed an effect of 50% or more. This is one part of a sample in which strong results are shown more often than they occur.

System: Leishmania donovani
Test: Leishmania intramacrophage assay
Assay type: functional, organism-based
Parameters: scale not given: in the data most compounds retested in dose-response had high values

COCc1noc(CN2C[C@H](C3CC3)[C@@H](N(C)C)C2)n1
Percent Effect (30.3 µM, […]): 0.8667%

COCCOCCNS(=O)(=O)C1CS(=O)(=O)c2ccccc21 (stereo unspecified)
Percent Effect (30.3 µM, […]): -2.938%

O=C(Nc1ccc(F)cc1)C1CNCCN1C(=O)CCc1cccnc1 (stereo unspecified)
Percent Effect (30.3 µM, […]): 21.52%

CC1CN(C)CCN1C(=O)c1ccn(-c2ccc(F)cc2)n1 (stereo unspecified)
Percent Effect (30 µM): 12.79%

CN(CCN1CCCCCC1)C(=O)c1cc(CN2CCCC(O)C2)on1 (stereo unspecified)
Percent Effect (30.3 µM, […]): 28.93%

COc1cccc2c1OCCCN(Cc1ccc(C(N)=O)c(=O)[nH]1)C2
Percent Effect (30.3 µM, […]): 18.01%

COc1c(CNCc2ccccc2CN2CCOCC2)c(C)nn1C
Percent Effect (30.3 µM, […]): 15.12%

O=C(CN1CCc2cncnc2C1)NC1CCCCNC1=O (stereo unspecified)
Percent Effect (30.3 µM, […]): 3.811%

Cn1cc(CN2C[C@H]3CCC[C@@]3(COCC3CC3)C2)cn1.O=C(O)C(F)(F)F
Percent Effect (30.3 µM, […]): 55.4%

Cn1cc(CN2C[C@@H]3COC[C@]3(COCC3CC3)C2)cn1.O=C(O)C(F)(F)F
Percent Effect (30.3 µM, […]): 35.55%

Cc1nc(COC[C@@]23CCC[C@@H]2CN(Cc2cnn(C)c2)C3)cs1
Percent Effect (30.3 µM, […]): 33.3%

CN(C)C(=O)CN1CCCC2(CCN(c3ccsc3)C2=O)C1.O=C(O)C(F)(F)F (stereo unspecified)
Percent Effect (30 µM, 30.03 µM): -2.413%

O=C(O)C(F)(F)F.O=C1N(c2ccsc2)CCC12CCCN(CC1CC1)C2 (stereo unspecified)
Percent Effect (30.3 µM, […]): 57%

COCCN1CCCC2(CCN(c3ccsc3)C2=O)C1.O=C(O)C(F)(F)F (stereo unspecified)
Percent Effect (30.3 µM, […]): -19.62%

Cc1ccoc1C(=O)N1C[C@@H](OCC2CC2)[C@H]2OCCC[C@H]21
Percent Effect (30.3 µM, […]): 18.9%

COc1cccc(CN(C)C(C)C(=O)Nc2nc(C)c(C)s2)c1 (stereo unspecified)
Percent Effect (30.3 µM, […]): 51.15%

Cc1nc(NC(=O)C(C)N(C)Cc2cccc(C#N)c2)sc1C (stereo unspecified)
Percent Effect (30.3 µM, […]): -18.76%

Cc1nc(NC(=O)C(C)N(C)Cc2ccc3c(c2)OCO3)sc1C (stereo unspecified)
Percent Effect (30.3 µM, […]): 11.52%

CCN(CC)C1CCN(C(=O)NCc2cccc(-n3ccnc3)c2)C1 (stereo unspecified)
Percent Effect (30.3 µM, […]): 23.85%

Cl.O=C(O)C1(Cc2ccc(-c3cccs3)cc2)CCNC1 (stereo unspecified)
Percent Effect (30.3 µM, […]): 44.48%

Cl.O=C(N1CCCC1)C1(Cc2ccc(-c3cccs3)cc2)CCNC1 (stereo unspecified)
Percent Effect (30.3 µM, […]): 86.38%

Cl.O=C(O)C1(Cc2cccc(-c3cccs3)c2)CCCNC1 (stereo unspecified)
Percent Effect (30.3 µM, […]): 29.13%

O=C(NCc1cc[nH]n1)NCC(O)c1ccc(F)cc1F (stereo unspecified)
Percent Effect (30 µM, 30.03 µM): 9.759%

O=C(c1cnccn1)N1CCCC(C2=Nc3ccccc3S(=O)(=O)N2)C1 (stereo unspecified)
Percent Effect (30.3 µM, […]): -20.53%

O=C1CCC(=O)N1c1nn(Cc2cccc(F)c2)cc1Cl
Percent Effect (30.3 µM, […]): -1.051%

CC(C)CN1CC(C(=O)NCCNc2ncccn2)CC1=O (stereo unspecified)
Percent Effect (30.3 µM, […]): 7.647%

COCC(=O)N1CCCn2c(CN3CCCCC3)nnc2C1.O=C(O)C(F)(F)F
Percent Effect (30 µM, 30.03 µM): -9.377%

COCC(=O)N1CCCn2c(CN3CCCC3=O)nnc2C1
Percent Effect (30.3 µM, […]): 51.47%

COCC(=O)N1CCCn2c(CN3CCCC3)nnc2C1
Percent Effect (30.3 µM, […]): 44.76%

CCOc1ccc(C(=O)NS(=O)(=O)c2cncc(Br)c2)cc1OC
Percent Effect (30 µM, 30.03 µM): 20.52%

COCCN(Cc1sccc1C)c1nc(C)nc2sccc12
Percent Effect (30.3 µM, […]): 13.95%

CCOCCN(CCOCC)c1nc(C)nc2sccc12
Percent Effect (30.3 µM, […]): 93.26%

CCCN(CCOC)c1nc(C)nc2sccc12
Percent Effect (30.3 µM, […]): 19.01%

Cc1nnc(SCCNC(=O)Cn2cnc3ccccc3c2=O)s1
Percent Effect (30.3 µM, […]): 15.09%

Cc1cnc(N2CCC3(CCN(Cc4csc(C)n4)C3=O)C2)nc1.O=C(O)C(F)(F)F (stereo unspecified)
Percent Effect (30.3 µM, […]): 19.08%

COc1cc(N2CCC3(CCN(Cc4csc(C)n4)C3)CC2)ncn1.O=C(O)C(F)(F)F
Percent Effect (30.3 µM, […]): 30.69%

COc1cc(N2CCC3(CCN(Cc4csc(C)n4)C3=O)C2)ncn1.O=C(O)C(F)(F)F (stereo unspecified)
Percent Effect (30.3 µM, […]): 55.45%

COCCCn1c(CN2CCSCC2)cnc1S(=O)(=O)C1CCCC1
Percent Effect (30.3 µM, […]): 17.55%

CCc1nc2n(n1)CC(NCC(=O)Nc1ccc(Cl)cn1)CC2 (stereo unspecified)
Percent Effect (30 µM, 30.03 µM): 11.34%

CC(CNS(N)(=O)=O)Oc1cccc(Cl)c1 (stereo unspecified)
Percent Effect (30.3 µM, […]): 5.132%

CC(CNS(C)(=O)=O)Oc1cccc(Cl)c1 (stereo unspecified)
Percent Effect (30.3 µM, […]): 6.182%

CNCc1cc(F)ccc1Oc1ccc(Cl)cc1
Percent Effect (30.3 µM, […]): -3.595%

Cc1ccc(Oc2c(F)cccc2OC[C@@H](N)CC(C)C)cc1
Percent Effect (30.3 µM, […]): 95.01%

CC(C)C[C@H](N)COc1cccc(F)c1Oc1ccc(Cl)cc1
Percent Effect (30.3 µM, […]): 96.61%

COc1ccccc1C(N)CC(C)C (stereo unspecified)
Percent Effect (30.3 µM, […]): 3.977%

CC(C)COc1ccccc1C(N)CC(C)C (stereo unspecified)
Percent Effect (30.3 µM, […]): 23.51%

CC(C)C[C@H](N)COc1cccc(F)c1Oc1cccc(Cl)c1
Percent Effect (30.3 µM, […]): 98.08%

CC(C)C[C@H](N)COc1cccc(F)c1Oc1ccccc1
Percent Effect (30.3 µM, […]): 56.67%

CCOc1ccccc1C(N)CC(C)C (stereo unspecified)
Percent Effect (30.3 µM, […]): 19.23%

NCc1ccc(Oc2cccc(Cl)c2Cl)cc1
Percent Effect (30.3 µM, […]): 17.28%

CCCOc1ccccc1C(N)CC(C)C (stereo unspecified)
Percent Effect (30.3 µM, […]): 24.69%
